These results are taken from the supplement of paper PMC10105736.

A number with no mark means an inactive call.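 Rule for the calls: active = MAPPIT score above the 99th percentile of random reference set scores in the same batch; inactive = at or below it.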

Holding throughout (test): MAPPIT interaction score (arbitrary units); higher = stronger binary interaction signal, active = hit call of the paper
Test [1] deals with MagR. To be noted: MAPPIT configuration: N-N; pair source set: Lit-BS-16.
Test [2] addresses Polr1B. To be noted: MAPPIT configuration: N-N; pair source set: DPIM.
Test [3] addresses pav. To be noted: MAPPIT configuration: N-N; pair source set: DPIM.
Test [4] concerns the target MESK2. To be noted: MAPPIT configuration: N-N; pair source set: DPIM.
Test [5] concerns the target MAPk-Ak2. To be noted: MAPPIT configuration: N-N; pair source set: Curagen_high_conf.
In test [6] the target is Lmpt. To be noted: MAPPIT configuration: N-N; pair source set: Curagen_low_conf.
The target in test [7] is Pen. To be noted: MAPPIT configuration: N-N; pair source set: Finley_Y2H.
Test [8] has as its target lwr. The note with it: MAPPIT configuration: N-N; pair source set: screen_1.
Test [9] concerns the target MYPT-75D. To be noted: pair source set: Lit-BM-16.
For test [10], the target named is Mbs. To be noted: MAPPIT configuration: N-N; pair source set: Lit-BM-16.
Test [11] addresses Nop17l. To be noted: MAPPIT configuration: N-N; pair source set: Lit-BM-16.
For test [12], the target named is Tm1. To be noted: MAPPIT configuration: N-C; pair source set: Lit-BM-16.
The target of test [13] is Zasp66. To be noted: pair source set: Lit-BM-16.
In test [14] the target is elm. To be noted: MAPPIT configuration: N-N; pair source set: Lit-BS-16.
Test [15] addresses MED15. The note with it: MAPPIT configuration: N-N; pair source set: Finley_Y2H.
For test [16], the target named is MED8.
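Note: HEK293T cells with Epo stimulation, STAT-responsive firefly luciferase reporter, fold induction versus unstimulated cells divided by the larger fold induction of two negative controls lacking either bait or prey.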

B1: Hakai (protein)
chain: MDTEEVKRGRGRGRGTRARGRGRGRGRGRGKKIDDSSIADAAALAASSCAALEDSPGRLDASEDSVMQELDKDGELETPGALEEPLPHGALGAVAASGNMTPATQQPQVLQQVPPPVMSQTTISLSLARAVDMEADISQLEAPTFTTLSRGPPEPMLRLKWNHKVSLIGEKVLNPMIHCCDQCDKPILVYGRMIPCKHVFCLKCARAEPIKSCPRCTDKVLRVEQSGLGTVFMCTHGGSRYGSSGCRRTYLSQRDLQAHINHRHVAPQPPPLQPQPQLSAMAEQPKMTDLGGVGLGLELHKQRKLSESSVPISVSASIASRPVLSRLPLTGGVGNIGSIGSIPPPGSAAAAQNAIHGGHSTLTLANLTRINNANAQECHQGKASLHHTLKKGTPHQSESVADASYYSSVLASFGSAAGNPGSGPPGGGATAAAQPANPSGSHSAVGPGALIGGSTDAPTGGSSGNWQQSQYYR
Consider B1, for which the MAPPIT interaction score in [1] was 2.01; in [2], 0.0868; in [3] it was 0.0448.

B2: SdhB (protein)
chain: MLATEARQILSRVGSLVARNQMRAISNGTAQLEQQAQPKEAQEPQIKKFEIYRWNPDNAGEKPYMQTYEVDLRECGPMVLDALIKIKNEMDPTLTFRRSCREGICGSCAMNIGGTNTLACISKIDINTSKSLKVYPLPHMYVVRDLVPDMNNFYEQYRNIQPWLQRKNEAGEKKGKAQYLQSVEDRSKLDGLYECILCACCSTSCPSYWWNAEKYLGPAVLMQAYRWIIDSRDENSAERLNKLKDPFSVYRCHTIMNCTRTCPKGLNPGRAIAEIKKLLSGLASKPAPKLETAALHK
As for B2, in test [4], the MAPPIT interaction score was 0.135.

B3: p38b (protein)
chain: MSRKMAKFYKLDINRTEWEIPETYQNLQPVGQGAYGQVCKAVVRGTSTKVAIKKLARPFQSAVHAKRTYRELRLLKHMDHENVIGLLDVFHPGQPADSLDQFQQVYMVTHLMDADLNNIIRTQKLSDDHVQFLVYQILRGLKYIHSAGVIHRDLKPSNIAVNEDCELRILDFGLARPAESEMTGYVATRWYRAPEIMLNWMHYNQTADIWSVGCIMAELLTGRTLFPGTDHIHQLNLIMEVLGTPADEFMSRISSESARNYIRSLPVMPRRNFRDIFRGANPLAIDLLEKMLELDADKRITAEQALAHPYMEKYHDPTDEQTAALYDQSFEENELPVEKWREMVFSEVTAFKPTAAFAELLPKEQ
As for B3, the MAPPIT interaction score in test [5] was 1.93.

B4: prod (protein)
chain: MEKVEAVTVSNVDPYRRILNKVVSQLLLDKGAGQASNHSLETLTQMLQALIWEIGNSAHNYCELSGRTMPTVGDVSLALINMGISISNLDPYMRKETHVPIPLPPQQTQQRPLSLLQAGIKAPHPHYVPSYFPPMPDPHAYIRTPTHKQPVTEYEAIREKAACQKRDIEKALTKFLCKTTETNNLFPTEDNMFPLIACKPAFPPYAAALNPTDQVFDFEELEYHYLVANRTEDEPSKDDGEEGDSENEEMDGDKSKEEKPELDIKPNSNTNKAILENPNIDNPYLRAATLPKRSKNCPTPGTMPSRSLATTAPTIRTPSTLEITKTNL
Turning to B4, the results for the MAPPIT interaction score in [6], in test [7] and in [8] were 2.19, 0.326 and -0.147, respectively.

B5: flw (protein)
chain: MGDFDLNVDSLIQRLLEMRSCRTGKQVQMTEAEVRGLCLKSREIFLQQPILLELEAPLIICGDIHGQYTDLLRLFEYGGFPPAANYLFLGDYVDRGKQSLETICLLLAYKIKYPENFFLLRGNHECASINRIYGFYDECKRRYNVKLWKTFTDCFNCLPVAAIIDEKIFCCHGGLSPDLQGMEQIRRLMRPTDVPDTGLLCDLLWSDPDKDVQGWGENDRGVSFTFGVDVVSKFLNRHELDLICRAHQVVEDGYEFFARRQLVTLFSAPNYCGEFDNAGGMMTVDDTLMCSFQILKPSEKKAKYLYSGMNSSRPTTPQRSAPMLATNKKK
For the molecule B5, the MAPPIT interaction score was 0.517 in [9] (MAPPIT configuration: N-C); -0.255 in test [9] (MAPPIT configuration: N-N); -0.0767 in test [10]; -0.464 in [11]; 1.19 in test [12]; 0.478 in [13] (MAPPIT configuration: N-C). Moreover, the MAPPIT interaction score in [13] (MAPPIT configuration: N-N) is 0.558; in test [14], -0.48.

B6: grp (protein)
chain: MAATLTEAGTGPAATREFVEGWTLAQTLGEGAYGEVKLLINRQTGEAVAMKMVDLKKHPDAANSVRKEVCIQKMLQDKHILRFFGKRSQGSVEYIFLEYAAGGELFDRIEPDVGMPQHEAQRYFTQLLSGLNYLHQRGIAHRDLKPENLLLDEHDNVKISDFGMATMFRCKGKERLLDKRCGTLPYVAPEVLQKAYHAQPADLWSCGVILVTMLAGELPWDQPSTNCTEFTNWRDNDHWQLQTPWSKLDTLAISLLRKLLATSPGTRLTLEKTLDHKWCNMQFADNERSYDLVDSAAALEICSPKAKRQRLQSSAHLSNGLDDSISRNYCSQPMPTMRSDDDFNVRLGSGRSKEDGGDRQTLAQEARLSYSFSQPALLDDLLLATQMNQTQNASQNYFQRLVRRMTRFFVTTRWDDTIKRLVGTIERLGGYTCKFGDDGVVTVSTVDRNKLRLVFKAHIIEMDGKILVDCRLSKGCGLEFKRRFIKIKNALEDIVLKGPTTWPIAIATNSVP
Regarding B6, in [15], the MAPPIT interaction score is 2.02.

B7: Trmt112 (protein)
chain: MKLSTYNFLTSVAIKGVKVGFPLKLTINKKEVVESEFNPTFVERILPKLDWSAVYGAAQVAELTEDIPAVQPENIVENELLLQKLHHLLFEIDVLEGQLECPETGRVFPISDGIPNMLLNEDEV
On to B7, for which the MAPPIT interaction score in [16] (MAPPIT configuration: N-C, pair source set: screen_4) is 0.923; in test [16] (MAPPIT configuration: N-N, pair source set: Finley_Y2H), 1.99.
